# Of roughly 8,800 targets only a part is listed; those with a hit were picked by preference. About 0.5% of all pairs of compound and target were hits. A number with no mark means an inactive call.
# Compound: NC(=O)Nc1cc(-c2cccc(F)c2)sc1C(=O)N[C@H]1CCCNC1
# Experiment: log2 fold change, soluble protein after heating vs DMSO (PISA); higher = thermal stabilisation; K562 lysate, 10 uM; active = over 0.2 and 3.5 SD of the protein, either way, in both replicates (recomputed)
# Method in brief: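 A 30 min treatment with 10 μM compound was applied to crude K562 extract at 1 mg/mL protein in PBS pH 7.4 with 1 mM MgCl2. Heating for 3 min spanned 48°C-58°C, after which aliquots were pooled, adjusted to 0.5% NP-40 at 4°C and spun at 21,000xg for 90 min. TMTpro 16plex LC-MS/MS of the supernatant, with channel sums equalised, gave values recorded as log-two fold change in thermal stability against solvent controls, from duplicates.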
# Sequence of UniProt Q13418 (Q13418 whole entry, looked up): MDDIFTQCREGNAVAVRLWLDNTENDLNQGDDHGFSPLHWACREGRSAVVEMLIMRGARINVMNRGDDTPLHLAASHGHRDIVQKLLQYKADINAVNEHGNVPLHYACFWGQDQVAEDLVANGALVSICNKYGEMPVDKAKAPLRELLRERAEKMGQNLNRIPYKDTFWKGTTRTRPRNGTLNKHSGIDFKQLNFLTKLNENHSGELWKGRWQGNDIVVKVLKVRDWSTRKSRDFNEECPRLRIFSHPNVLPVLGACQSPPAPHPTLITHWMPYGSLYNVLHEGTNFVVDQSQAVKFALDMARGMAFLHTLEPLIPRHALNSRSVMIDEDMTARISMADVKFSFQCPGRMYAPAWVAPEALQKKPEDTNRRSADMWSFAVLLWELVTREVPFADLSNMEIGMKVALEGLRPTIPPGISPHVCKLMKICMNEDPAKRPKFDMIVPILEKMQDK
# Sequence of UniProt P19367 (P19367 whole entry, looked up): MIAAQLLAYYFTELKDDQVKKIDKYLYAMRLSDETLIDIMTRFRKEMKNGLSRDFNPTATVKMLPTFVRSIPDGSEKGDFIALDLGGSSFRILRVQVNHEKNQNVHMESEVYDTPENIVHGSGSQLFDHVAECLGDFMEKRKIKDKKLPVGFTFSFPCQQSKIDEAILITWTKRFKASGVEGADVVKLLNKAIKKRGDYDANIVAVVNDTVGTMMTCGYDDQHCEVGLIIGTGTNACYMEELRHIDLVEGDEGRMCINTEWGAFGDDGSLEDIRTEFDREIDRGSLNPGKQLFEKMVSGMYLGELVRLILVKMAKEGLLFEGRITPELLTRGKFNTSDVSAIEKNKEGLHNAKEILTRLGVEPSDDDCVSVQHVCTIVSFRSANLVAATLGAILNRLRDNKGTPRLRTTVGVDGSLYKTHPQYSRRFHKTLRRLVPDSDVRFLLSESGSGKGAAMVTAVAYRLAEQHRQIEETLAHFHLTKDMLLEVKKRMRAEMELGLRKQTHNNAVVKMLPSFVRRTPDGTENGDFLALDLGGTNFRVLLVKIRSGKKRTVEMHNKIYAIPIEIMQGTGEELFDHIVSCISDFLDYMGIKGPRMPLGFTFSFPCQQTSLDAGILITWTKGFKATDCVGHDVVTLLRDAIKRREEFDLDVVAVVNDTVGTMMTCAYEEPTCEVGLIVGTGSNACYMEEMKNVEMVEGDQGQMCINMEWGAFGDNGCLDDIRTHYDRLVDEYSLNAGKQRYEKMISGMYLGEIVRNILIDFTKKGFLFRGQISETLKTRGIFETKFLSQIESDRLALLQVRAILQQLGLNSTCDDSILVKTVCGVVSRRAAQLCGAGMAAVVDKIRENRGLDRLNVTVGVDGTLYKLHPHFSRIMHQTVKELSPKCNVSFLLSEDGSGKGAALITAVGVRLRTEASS
# Sequence of UniProt Q16891 (Q16891 whole entry, looked up): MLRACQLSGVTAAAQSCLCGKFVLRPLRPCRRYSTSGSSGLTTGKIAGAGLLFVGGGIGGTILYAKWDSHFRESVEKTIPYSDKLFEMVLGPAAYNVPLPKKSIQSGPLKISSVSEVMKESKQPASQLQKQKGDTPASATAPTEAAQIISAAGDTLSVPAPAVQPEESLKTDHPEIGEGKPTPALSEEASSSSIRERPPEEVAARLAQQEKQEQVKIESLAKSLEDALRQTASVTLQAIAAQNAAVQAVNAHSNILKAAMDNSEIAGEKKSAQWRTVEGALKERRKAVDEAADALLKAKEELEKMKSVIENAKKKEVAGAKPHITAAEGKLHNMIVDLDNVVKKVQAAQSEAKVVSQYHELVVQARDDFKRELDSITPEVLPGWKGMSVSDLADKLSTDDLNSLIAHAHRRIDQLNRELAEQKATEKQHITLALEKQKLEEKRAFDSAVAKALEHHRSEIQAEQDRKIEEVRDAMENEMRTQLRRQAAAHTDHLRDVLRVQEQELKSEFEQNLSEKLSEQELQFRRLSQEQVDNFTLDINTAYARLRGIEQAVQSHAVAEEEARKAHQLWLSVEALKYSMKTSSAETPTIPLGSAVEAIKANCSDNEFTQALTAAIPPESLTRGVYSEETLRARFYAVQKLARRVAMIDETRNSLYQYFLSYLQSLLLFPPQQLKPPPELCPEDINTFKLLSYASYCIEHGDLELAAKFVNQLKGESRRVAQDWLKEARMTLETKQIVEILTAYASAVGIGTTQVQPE
# Sequence of UniProt Q68E01 (Q68E01 whole entry, looked up): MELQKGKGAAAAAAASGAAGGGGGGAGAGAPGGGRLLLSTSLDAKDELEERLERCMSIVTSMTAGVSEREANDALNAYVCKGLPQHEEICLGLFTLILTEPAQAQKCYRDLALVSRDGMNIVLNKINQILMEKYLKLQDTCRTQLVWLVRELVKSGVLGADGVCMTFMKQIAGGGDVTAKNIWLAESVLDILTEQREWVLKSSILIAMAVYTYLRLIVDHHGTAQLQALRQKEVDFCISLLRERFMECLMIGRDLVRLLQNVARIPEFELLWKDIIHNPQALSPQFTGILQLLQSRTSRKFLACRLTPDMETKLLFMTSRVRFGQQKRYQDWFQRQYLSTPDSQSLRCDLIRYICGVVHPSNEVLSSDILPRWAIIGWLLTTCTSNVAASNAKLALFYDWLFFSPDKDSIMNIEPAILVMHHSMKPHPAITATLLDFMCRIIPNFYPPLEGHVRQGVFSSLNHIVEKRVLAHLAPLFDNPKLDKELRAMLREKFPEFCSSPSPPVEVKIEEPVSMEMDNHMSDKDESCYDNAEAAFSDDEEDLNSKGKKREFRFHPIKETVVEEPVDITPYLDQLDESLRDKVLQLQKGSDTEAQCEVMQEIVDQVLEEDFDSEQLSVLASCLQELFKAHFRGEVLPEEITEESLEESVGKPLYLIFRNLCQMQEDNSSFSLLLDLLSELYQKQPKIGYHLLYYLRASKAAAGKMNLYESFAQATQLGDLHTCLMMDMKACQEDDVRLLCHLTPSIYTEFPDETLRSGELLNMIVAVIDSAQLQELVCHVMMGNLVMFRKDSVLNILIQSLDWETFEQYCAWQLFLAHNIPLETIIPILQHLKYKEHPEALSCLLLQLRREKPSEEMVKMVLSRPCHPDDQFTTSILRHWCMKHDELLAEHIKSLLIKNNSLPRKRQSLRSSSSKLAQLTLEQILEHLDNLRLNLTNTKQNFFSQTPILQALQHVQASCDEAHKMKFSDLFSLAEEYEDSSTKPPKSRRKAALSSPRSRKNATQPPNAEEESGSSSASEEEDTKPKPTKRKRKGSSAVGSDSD
# Sequence of UniProt P50747 (P50747 whole entry, looked up): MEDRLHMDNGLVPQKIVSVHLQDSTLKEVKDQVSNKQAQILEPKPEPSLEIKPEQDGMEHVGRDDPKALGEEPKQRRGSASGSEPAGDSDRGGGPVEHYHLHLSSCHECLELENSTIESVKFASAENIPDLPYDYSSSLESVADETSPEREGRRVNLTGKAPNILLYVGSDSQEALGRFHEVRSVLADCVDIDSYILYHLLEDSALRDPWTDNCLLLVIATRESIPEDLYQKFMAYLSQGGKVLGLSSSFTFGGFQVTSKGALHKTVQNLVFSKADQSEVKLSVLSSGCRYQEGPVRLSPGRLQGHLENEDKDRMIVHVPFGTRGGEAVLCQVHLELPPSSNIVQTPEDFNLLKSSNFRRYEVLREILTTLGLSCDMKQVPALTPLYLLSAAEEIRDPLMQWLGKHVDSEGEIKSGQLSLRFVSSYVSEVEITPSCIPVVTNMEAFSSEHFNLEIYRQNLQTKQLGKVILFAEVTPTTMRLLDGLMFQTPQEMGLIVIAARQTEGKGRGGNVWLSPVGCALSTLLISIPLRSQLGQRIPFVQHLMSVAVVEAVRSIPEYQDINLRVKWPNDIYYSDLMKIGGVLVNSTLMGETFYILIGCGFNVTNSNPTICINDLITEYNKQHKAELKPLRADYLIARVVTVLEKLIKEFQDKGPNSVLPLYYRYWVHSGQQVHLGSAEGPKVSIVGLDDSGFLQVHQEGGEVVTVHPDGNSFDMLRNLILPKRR
# Sequence of UniProt Q13478 (Q13478 whole entry, looked up): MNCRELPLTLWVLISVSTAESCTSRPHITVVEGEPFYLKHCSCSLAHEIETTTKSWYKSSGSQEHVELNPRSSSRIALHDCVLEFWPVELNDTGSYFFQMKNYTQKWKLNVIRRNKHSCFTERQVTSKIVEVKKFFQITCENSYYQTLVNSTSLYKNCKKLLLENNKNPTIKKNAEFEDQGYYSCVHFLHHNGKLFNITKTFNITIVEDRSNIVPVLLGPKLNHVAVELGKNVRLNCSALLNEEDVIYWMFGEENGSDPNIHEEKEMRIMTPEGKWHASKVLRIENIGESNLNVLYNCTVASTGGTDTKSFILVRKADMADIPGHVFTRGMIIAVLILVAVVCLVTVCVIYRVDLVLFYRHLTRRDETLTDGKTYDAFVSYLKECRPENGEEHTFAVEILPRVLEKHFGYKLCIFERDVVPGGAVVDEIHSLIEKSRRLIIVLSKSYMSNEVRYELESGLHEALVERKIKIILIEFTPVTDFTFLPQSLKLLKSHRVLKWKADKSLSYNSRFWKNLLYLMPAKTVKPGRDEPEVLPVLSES
# Sequence of UniProt P52655 (P52655 whole entry, looked up): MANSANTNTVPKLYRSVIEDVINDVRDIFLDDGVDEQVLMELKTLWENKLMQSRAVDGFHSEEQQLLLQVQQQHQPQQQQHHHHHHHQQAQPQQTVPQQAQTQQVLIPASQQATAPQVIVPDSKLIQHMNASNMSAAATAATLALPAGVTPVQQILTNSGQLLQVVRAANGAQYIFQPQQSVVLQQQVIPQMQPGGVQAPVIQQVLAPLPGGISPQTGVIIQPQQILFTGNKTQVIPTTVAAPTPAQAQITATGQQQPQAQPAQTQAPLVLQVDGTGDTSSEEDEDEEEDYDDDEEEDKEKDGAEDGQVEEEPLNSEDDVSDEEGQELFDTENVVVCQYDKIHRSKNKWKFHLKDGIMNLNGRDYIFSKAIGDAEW
row,Target,log2 fold change
1,GTPBP2 (UniProt Q9BX10),0.042
2,GMDS (UniProt O60547),0.038
3,HSPA8 (UniProt E9PK54),0.113
4,ILK (UniProt Q13418),0.097
5,HNRNPUL2 (UniProt Q1KMD3),0
6,KDM1A (UniProt O60341),0.029
7,INF2 (UniProt Q27J81),0.023
8,ITPKA (UniProt P23677),0.044
9,INTS3 (UniProt Q68E01),0.028
10,KBTBD4 isoform 2 (UniProt Q9NVX7),0.086
11,HNRNPL (UniProt P14866),0.042
12,HK1 isoform 2 (UniProt P19367),0.008
13,HAUS8 (UniProt Q9BT25),0.042
14,IMMT (UniProt Q16891),-0.007
15,HIST2H2AA3 (UniProt Q6FI13),0.076
16,HAUS6 (UniProt Q7Z4H7),0.035
17,ISY1 isoform 1 (UniProt Q9ULR0),0.014
18,HLCS (UniProt P50747),-0.011
19,HSD17B12 (UniProt Q53GQ0),0.058
20,HAUS7 isoform 2 (UniProt Q99871),0.063
21,GTF2A1 (UniProt P52655),-0.04
22,IL18R1 (UniProt Q13478),0.155
23,IRAK4 (UniProt Q9NWZ3),0.413 (active)

# From the supplement of paper PMC10849652
